HT1080-NT tox = qHTS for induction of synthetic lethality in tumor cells producing 2HG: qHTS for the HT-1080-NT fibrosarcoma cell line | HT-1080-NT fibrosarcoma viability, CellTiter-Glo ATP luminescence, 48 h | Potency, µM (titrated, usually from 46.1 µM), for the others: at the top dose activity, negative = less viability, most hits filed as cytotoxic | hit rate 1.6% among 360,000 | AID 686970, 2013;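 also: NT is the 2HG producing partner of a matched IDH1 knockdown line; potency is read from the fitted curve at half-maximal effect; 0% = DMSO-treated cells and -100% = media-only wells without cells; nearly all actives have a fitted effect of over 55% in size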
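Read-out is CellTiter-Glo luminescence after 10 minutes at room temperature, following 48 hours' compound treatment of HT-1080-NT cells (750 cells/well, RPMI, 5% FBS, 37 degrees C).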
DT40 TDP1 no CPT = qHTS for Inhibitors of human tyrosyl-DNA phosphodiesterase 1 (TDP1): qHTS in cells in absence of CPT. hit rate 15% among 420,000. DT40 Tdp1-/- hTDP1 cells, no CPT, ATP luminescence, 48 h. AID 686978, 2013. Potency, µM (doses to about 46.2 µM), for the others: top-dose activity change, negative = growth inhibition, actives largely listed as inhibitors; also: potency is read from the fitted curve at half-maximal effect; nearly all actives have a fitted effect of over 55% in size
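Chicken DT40 Tdp1-/- cells stably complemented with human TDP1 were seeded at 400 cells/well with DMSO in place of 20 nM camptothecin. After compound pinning, cells grew at least 48 hr at 37 °C; viability read by CellTiter-Glo luminescence.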
DT40 TDP1 CPT = qHTS for Inhibitors of human tyrosyl-DNA phosphodiesterase 1 (TDP1): qHTS in cells in presence of CPT. chicken DT40 Tdp1-/-;hTDP1 cells + 20 nM CPT, ATP luminescence, 48 h. hit rate 12% among 420,000. Potency, µM (titrated, usually from 46.2 µM), for the others: at the top dose activity change, negative = growth inhibition, hits mostly inhibitors; also: potency is read from the fitted curve at half-maximal effect; nearly all actives have a fitted effect of over 55% in size
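Chicken DT40 Tdp1-/- cells complemented with human TDP1, 400 cells/well, exposed to compounds plus 20 nM camptothecin for at least 48 h at 37 C; viability read as ATP content by CellTiter-Glo luminescence.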
IL-1B inflam inh = qHTS for Inhibitors of Inflammasome Signaling: IL-1-beta AlphaLISA Primary Screen | THP-1 LPS/ATP IL-1B secretion, AlphaLISA, 16 h; active compounds read low | hit rate 4.7% among 360,000 | AID 743279, 2014 | activity change, % at 57.5 µM; in the data active = activity change below about -50%; inconclusive = mostly about -30% to -49%
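Secreted IL-1B measured by AlphaLISA bead assay after 16 h compound exposure of THP-1 cells; compounds (final up to 57.5 uM) added 1 h before LPS (250 ng/mL) and ATP (1.25 mM) stimulation; lower signal means less secretion.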
HT1080 IDH1KD tx = qHTS for induction of synthetic lethality in tumor cells producing 2HG: qHTS for the HT-1080-IDH1KD cell line | HT-1080 IDH1 knockdown viability, ATP luminescence, 48 h | Potency, µM (doses to about 46.1 µM), for the others: top-dose activity, negative = toxicity, hits mostly cytotoxic | hit rate 2% among 360,000;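 also: potency is read from the fitted curve at half-maximal effect; 0% = DMSO wells and -100% = cell-free medium wells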
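Knockdown cells (IDH1KD HT-1080) received compounds 2 h after plating at 750 cells/well and were kept 48 h at 37 °C in 5% FBS RPMI. A CellTiter-Glo luminescence read gave % activity for curve fitting.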
ALOX12 inh = Primary qHTS assay for inhibitors of human arachidonate 12S-lipoxygenase (ALOX12): Round 2. Polyunsaturated fatty acid lipoxygenase ALOX12 (Homo sapiens), P18054. purified 12hLO, xylenol orange hydroperoxide absorbance. Potency, µM (highest dose often 108 µM), without a hit: at the top dose activity change, negative = inhibition, usual class: inhibitors. hit rate 1.1% among 580,000. AID 1671190, 2021; also: potency is read from the fitted curve at half-maximal effect
Target sequence (P18054 whole entry, looked up): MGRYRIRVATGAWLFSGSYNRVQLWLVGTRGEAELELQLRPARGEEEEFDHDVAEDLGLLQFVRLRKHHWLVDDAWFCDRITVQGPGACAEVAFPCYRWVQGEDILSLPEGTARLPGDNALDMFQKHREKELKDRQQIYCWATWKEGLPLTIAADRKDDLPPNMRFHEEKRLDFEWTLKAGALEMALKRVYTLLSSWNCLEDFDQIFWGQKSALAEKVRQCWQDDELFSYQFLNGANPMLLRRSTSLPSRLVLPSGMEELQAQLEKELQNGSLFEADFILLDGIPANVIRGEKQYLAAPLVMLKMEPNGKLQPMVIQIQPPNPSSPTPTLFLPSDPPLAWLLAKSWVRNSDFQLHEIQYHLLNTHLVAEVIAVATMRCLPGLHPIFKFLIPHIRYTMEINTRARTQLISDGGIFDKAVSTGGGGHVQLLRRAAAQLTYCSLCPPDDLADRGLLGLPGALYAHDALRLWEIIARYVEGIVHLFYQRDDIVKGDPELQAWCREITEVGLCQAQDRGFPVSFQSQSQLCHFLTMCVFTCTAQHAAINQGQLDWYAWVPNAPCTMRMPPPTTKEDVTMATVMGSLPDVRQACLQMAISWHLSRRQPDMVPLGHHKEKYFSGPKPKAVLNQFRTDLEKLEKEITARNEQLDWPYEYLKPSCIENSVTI
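Hydroperoxide product was detected by ferrous iron/xylenol orange as the 573 to 405 nm absorbance ratio. Arachidonic acid at 40 uM (final) was turned over for 30 min at room temperature by 150 nM human 12hLO, pH 7.0 Hepes buffer, after 15 min compound preincubation.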
* marks the source's active call; other numbers are inactive results; u = inconclusive; x = not tested or not shown; [ ] = remark or other dose. The entries come from a sample that favours hits as a whole. Unless noted, calls follow the shape of the dose curve; as a rule, active = well fitted curve in the direction sought with a large enough effect; inconclusive = small, poorly fitted or top-dose-only effect, or another doubt; inactive = no such curve, though single readings can be large; an effect the other way counts as inactive or inconclusive. Unless noted, % is scaled to controls: 0 for no effect and ±100 for the full control effect.

SMILES	HT1080-NT tox	DT40 TDP1 no CPT	DT40 TDP1 CPT	IL-1B inflam inh	HT1080 IDH1KD tx	ALOX12 inh
CCn1c(SCC(=O)N/N=C/c2ccc(OC)c(OC)c2)nc2ccccc21	7.0%	u	u	6.5	2.2%	18.2%
CCCCNC(=O)N[C@H]1CC[C@@]23CCCN2C(=O)CCC[C@H]3C1Cc1ccccc1 (some centres not stated)	x	x	x	x	x	3.7%
COc1ccccc1N1CCN(CCCCN2C(=O)C3CCCCN3C2=O)CC1 (configuration not stated)	-25.1%	u	25.9µM*	20.7	-19.2%	x
CC(=O)c1cccc(NC(=O)C2Cc3c(-c4ccc(Cl)cc4)ccnc3O2)c1 (configuration not stated)	u	10.3µM*	u	-8.2	u	x
CCCCCOc1ccc(C(=O)C(c2ccccc2)N2CCOCC2)cc1 (configuration not stated)	-11.1%	u	20.6µM*	u	-24.5%	u
Cc1c(NC(=O)c2cc3ccccc3o2)cccc1-c1nc2ccccc2o1	x	u	u	x	x	1.1%
CC(=O)c1cccc(-c2ccnc3c2CC(C(=O)Nc2ccc(Cl)c(C(F)(F)F)c2)O3)c1 (configuration not stated)	-19.9%	u	20.6µM*	93.9	u	u
Cc1ccc2c(c1)N(CCCC(=O)NCc1ccc3c(c1)OCO3)C(=O)CO2	13.1%	-19.5%	-3.2%	-6.5	6.4%	u
Cc1nc(NC(=O)c2ccccc2)sc1-c1csc(NCCc2ccccc2)n1	-18.7%	16.4µM*	23.1µM*	2.2	-23.1%	u
c1ccc(CCC2CCCCN2Cc2nc(-c3ccc4c(c3)OCO4)no2)nc1 (configuration not stated)	-25.7%	20.6µM*	16.4µM*	-27.6	-13.8%	0.4%
COc1ccccc1N(CC(=O)N1CCN(c2ccccc2)CC1)S(=O)(=O)c1ccc(C)cc1	5.1%	u	18.4µM*	-7.9	-1.1%	-1.6%
COCC1CN(C)CC12CCN(S(=O)(=O)Cc1ccc(F)cc1)CC2 (configuration not stated)	x	x	x	x	x	34.1%
O=S(=O)(c1ccccc1)c1nc(-c2cccs2)oc1NCC1CCCO1 (configuration not stated)	-0.6%	u	-12.1%	-19.9	0.4%	u
COc1ccc(/C=C/C(=O)OCC(=O)NCCC2=CCCCC2)cc1	3.6%	-12.4%	-16.1%	4.5	4.5%	1.8%
O=c1c(Cl)c(Cl)cnn1Cc1nnc(-c2ccc(Cl)cc2)o1	16.4µM*	0.92µM*	0.82µM*	-100.7*	8.2µM*	-14.9%
Cc1ccccc1OCCC(=O)N1CCN(S(=O)(=O)c2ccc(Br)cc2)CC1	-10.9%	23.1µM*	u	-13.4	-13.4%	-4.7%
O=C(Nc1ccc(Cn2cccn2)cc1)c1ccc(COc2ccccc2Br)cc1	u	14.6µM*	13µM*	-60.1*	u	-28.2%
COC(=O)c1sc2nc3c(cc2c1N)C(=O)CC(C)(C)C3	2.5%	-11.2%	-20.3%	-2.9	26.5%[9.24 µM]	18.5%
CCC(C(=O)N1CCC(N2CCCCC2)CC1)n1nc(C)c2sc3ccccc3c2c1=O (configuration not stated)	-0.2%	-27.3%	-18.8%	2.0	-0.4%	-18.8%
COc1cccc(/C=C/C(=O)Nc2cccc(C(C)=O)c2)c1OC	4.8%	u	u	-21.4	4.0%	-9.9%
COCCCNC(=O)CCCn1c(=O)c2ccccc2n(CC(=O)Nc2ccc(C)cc2Cl)c1=O	x	-9.6%	-27.0%	x	x	0.5%
CCC(=O)c1cc(Br)ccc1OCC(=O)N1CCN(S(=O)(=O)c2ccccc2)CC1	0.5%	23.1µM*	u	-57.8*	2.0%	-14.3%
O=Nc1[nH]c(=O)c(/C=C(\O)c2ccccc2)nc1NO	u	16.4µM*	u	-22.1	u	u
Cc1ccc(-c2noc(CCC(=O)NC3CCN(Cc4ccccc4)CC3)n2)cc1	-14.8%	u	13µM*	u	-13.4%	u
COc1ccc(NC(=O)c2nc(C)c(C3(C)CC(c4cccnc4)=NO3)s2)cc1 (configuration not stated)	u	3.66µM*	5.8µM*	30.7	6.51µM*	1.6%
SMILES	HT1080-NT tox	DT40 TDP1 no CPT	DT40 TDP1 CPT	IL-1B inflam inh	HT1080 IDH1KD tx	ALOX12 inh
COc1cccc(OCc2cc(=O)n3c(-c4ccccc4)csc3n2)c1	x	u	u	x	x	-27.1%
CCOc1ccc(C2CCCN2C(=O)Cn2nc(C)c3ccccc3c2=O)cc1 (configuration not stated)	x	x	x	x	x	-3.1%
C[C@H]1CN([C@@H](C)CO)C(=O)CCCn2nncc2CO[C@@H]1CN(C)Cc1cccc(C(F)(F)F)c1	-2.9%	23.1µM*	20.6µM*	10.5	-3.7%	5.6%
O=C(NCCCOCC1CCCO1)c1cc(=O)c2ccccc2o1 (configuration not stated)	x	x	x	x	x	-14.3%
Cc1ccc(C)c(N2CCN(C(=O)CN3C(=O)CSc4c3c(C)nn4-c3ccccc3)CC2)c1	x	25.9µM*	18.4µM*	x	x	-20.1%
Cn1c(SCC(=O)Nc2cc(C(C)(C)C)nn2-c2ccccc2)nc2ccccc21	-10.7%	11.6µM*	u	5.8	-17.6%	-6.6%
CCOc1ccc(CNC(=O)c2cc3ccccn3n2)cc1	x	-14.0%	-28.1%	x	x	-3.9%
Cc1ccc(Nc2c(-c3ccc(O)cc3)nc3cccc(C)n23)cc1	x	u	23.1µM*	x	x	-18.3%
Cc1ccc(C)c(/C=N/NC(=S)NC(C)C)c1	25.7%	5.8µM*	5.8µM*	4.5	19.2%	-27.7%
CC(C)Oc1ccc(C(=O)CCN2CCCCC2)cc1	-5.3%	u	u	-29.8	1.0%	-21.1%
Cn1ccnc1C(=O)c1cc(SCC(=O)NCc2ccccc2)nc2ccccc12	10.3µM*	5.17µM*	6.51µM*	65.2	u	-1.1%
O=C(CCCc1c[nH]c2ccccc12)Nc1ccc2ccccc2c1	-14.4%	-22.1%	-0.1%	-85.2*	-21.8%	u
Cc1ccc(CCN2C(=O)CCC2(C)C(=O)NCc2ccccc2)cc1 (configuration not stated)	x	x	x	x	x	11.3%
O=C(c1ncn[nH]1)N1C[C@@H](COCC2CC2)[C@H](c2ccccn2)C1	x	x	x	x	x	10.2%

Screens deposited in PubChem by National Center for Advancing Translational Sciences (NCATS).
